This is part of a sample that, as a whole, favours compounds with a hit. Of some 79,000 tested, about 15% had one in any assay. Activity calls are given as the source filed them. Cut-off read from the data, not from the text of the source: active = growth inhibition above about 70%; inactive = the rest.
Tests used:
[1] = NCI Yeast Anticancer Drug Screen. Data for the rad50 strain (AID 155);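 note: 0% = growth of vehicle-only cultures of the same strain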; details: S. cerevisiae rad50 strain growth inhibition; at 50.0 µM; active compounds read high
In short: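 Genetically altered yeast (DNA repair pathway); compound treatment; growth inhibition vs vehicle ctrl.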

[2] = NCI Yeast Anticancer Drug Screen. Data for the mec2-1 strain (AID 157); details: S. cerevisiae mec2-1 strain, at 50.0 µM, active compounds read high
In short: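 Strain: mec2-1 (DNA repair/cell cycle alteration). Compound exposure, then growth measured; inhibition expressed relative to vehicle.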

[3] = NCI Yeast Anticancer Drug Screen. Data for the cln2 rad14 strain (AID 165);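 note: 0% = growth equal to vehicle treated cultures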; details: S. cerevisiae cln2 rad14 strain, at 50.0 µM, active compounds read high
In short: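 Compounds are applied to the cln2 rad14 yeast strain, and growth is then compared with that of vehicle-treated cultures to give inhibition.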

[4] = NCI Yeast Anticancer Drug Screen. Data for the bub3 strain (AID 167); details: S. cerevisiae bub3 mutant strain, at 50.0 µM, active compounds read high
In short: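 Yeast carrying a defined mutation is treated with each compound, and growth is compared with that of vehicle-exposed cells to give inhibition.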

[5] = NCI Yeast Anticancer Drug Screen. Data for the mlh1 rad18 strain (AID 175); details: S. cerevisiae mlh1 rad18 strain growth inhibition; at 50.0 µM; active compounds read high
In short: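 Read-out is yeast growth inhibition, calculated against vehicle-only controls. The compound was applied to a strain engineered with DNA damage repair alterations.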

[6] = NCI Yeast Anticancer Drug Screen. Data for the sgs1 mgt1 strain (AID 161);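 note: 0% = growth of cultures given vehicle only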; details: S. cerevisiae sgs1 mgt1 strain, at 50.0 µM, active compounds read high
In short: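 Inhibition of yeast growth, normalised to vehicle-treated controls, is reported for a strain bearing genetic alterations in DNA damage repair.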

Measured: growth inhibition

COC(=O)Nc1nc2ccc(-n3c(C)nc4ccccc4c3=O)cc2[nH]1
inactive: [1] 10.8% | [2] -0.45% | [3] 8.5% | [4] 4.95% | [5] 15.8%

CC1(C)COC2(CC(C)(C)OC2(C)C)OC1
inactive: [1] -1.45% | [2] 0.8% | [3] -40.8% | [4] -7.25% | [5] 14.8%

CCCSc1ccc([N+](=O)[O-])cc1[N+](=O)[O-]
inactive: [1] 31.8% | [2] -5.6% | [3] 1% | [4] -5.35% | [5] 32.8%

COc1ccc(C2Oc3cc(OC)c(OC)cc3C2CCl)cc1OC (stereo not given)
inactive: [1] -20.1% | [2] 1.85% | [3] -0.4% | [4] -26.9% | [5] -35.2%

O=[N+]([O-])c1cc2c(c([N+](=O)[O-])c1)Nc1cc(Cl)ccc1O2
inactive: [1] 1.6% | [2] 19.8% | [3] 11.8% | [4] 4.4% | [5] 26.9%

Cc1cc(CC(=S)[S-])[n+](C)c(CC(=S)S)c1
inactive: [1] 12.2% | [2] 8.05% | [3] 3.75% | [4] -1.55% | [5] 19.8%

O=C1c2ccccc2C2(Br)C(=O)c3ccccc3C12Br (stereo not given)
active: [1] 98.6% | [2] 99% | [3] 98.5% | [4] 98.5% | [5] 98.9%

C=CCn1c(NCCN(CC)CC)nc2ccc(Cl)cc2c1=O
inactive: [1] 47% | [2] 6.5% | [3] 0.85% | [4] 11.8% | [5] 19.4%

CC(C(O)C(F)(F)F)[N+](C)(C)C (stereo not given)
inactive: [1] 34.8% | [2] 5.85% | [3] -13.8% | [4] 10.1% | [5] 28%

NCCC(=O)NCCSSCCNC(=O)CCN
inactive: [1] -8.45% | [2] 11% | [3] -16.8% | [4] 6.8% | [5] 15.1%

CCOC(=O)C1CN(C)C(=O)C1=O (stereo not given)
inactive: [1] 17.2% | [2] -2.4% | [3] 2.35% | [4] -0.05% | [5] 25.9%

C=CCN1C(N)=C(C#N)C(C#N)(C#N)C1CCC (stereo not given)
inactive: [1] 1.2% | [2] 7.65% | [3] 15.8% | [4] -16.6% | [5] -36.6%

COc1cc(NS(C)(=O)=O)ccc1Nc1c2ccccc2nc2c1[nH]c1ccc(NC3OC(CO)C(O)C(O)C3O)cc12 (stereo not given)
inactive: [1] 53.8% | [2] -4.9% | [3] 0.2% | [4] -26.3% | [5] -27.6%

COc1ccc(CNc2nc3ccccc3nc2C(=O)O)cc1OC
inactive: [1] 1.9% | [2] 18.6% | [3] 7.25% | [4] 9% | [5] -12.5%

c1ccc(-c2nc3c(N4CCOCC4)ncnc3o2)cc1
inactive: [1] -3.25% | [2] -4.65% | [3] -2.55% | [4] -4.8% | [5] 2.75%

O=C(Nc1cccc(O)c1)c1ccc([N+](=O)[O-])cc1
inactive: [1] 1.5% | [2] 18.6% | [3] -15.3% | [4] 19.7% | [5] 23.4%

CC1(C)C=C(C(Br)c2ccc(Cl)cc2)C(=O)c2ccccc21 (stereo not given)
active: [1] 96.8% | [2] 97.4% | [3] 94.7% | [4] 88.2% | [5] 98.2%

Cc1ccc(NC(=O)Oc2ccc(F)cc2)cc1NC(=O)Oc1ccc(F)cc1
inactive: [1] 25.9% | [2] 13.3% | [3] 15.2% | [4] -4.95% | [5] 33.6%

CC(=O)Nc1ccc(/C=N/NC(=O)c2ccc(O)cc2)cc1
inactive: [1] 1.7% | [2] 9.55% | [3] 4.15% | [4] 2.35% | [5] 0.9%

Cc1ccc(CNC(=O)NC(C)(C)C)cc1
inactive: [1] -3.05% | [2] -8.45% | [3] -50.2% | [4] 1.85% | [5] 0.1%

O=C1CN(c2ccc(Cl)cc2)C(=O)CN1CCN1CC(=O)N(c2ccc(Cl)cc2)CC1=O
inactive: [1] -43.5% | [2] -10.3% | [3] 10.6% | [4] -39.6% | [5] -23.6%

O=c1[nH]c(Nc2ccc(Cl)c(C(F)(F)F)c2)nc2nc[nH]c12
inactive: [1] 17.7% | [2] 7.55% | [3] 9.9% | [4] 8.45% | [5] 23.1%

N#Cc1ccc(CSC2=C(c3ccc(Cl)cc3)S/C(=C3\SC(SCc4ccc(C#N)cc4)=C(c4ccc(Cl)cc4)S3)S2)cc1
inactive: [1] -16.8% | [2] -15.3% | [3] 7.7% | [4] -8.4% | [5] -25.9%

CC(C)(C)NC(NC(C)(C)C)=C(C(Cl)=C(Cl)Cl)[N+](=O)[O-]
inactive: [1] -2.1% | [2] -9.55% | [3] 7.8% | [4] 12.7% | [5] -0.75%

COCC1C(COC)C2CCC1C2(Cc1ccccc1)Cc1ccccc1 (stereo not given)
inactive: [1] 1.4% | [2] 12.4% | [3] -45.4% | [4] 0% | [5] -7.2%

CCOC(=O)C[P+](c1ccc(OC)cc1)(c1ccc(OC)cc1)c1ccc(OC)cc1
active: [1] 90.8% | [2] 95.8% | [3] 92.9% | [4] 92.3% | [5] 91.5%

C=CCNC(=O)CN(CC(=O)OC)C1CCCCC1N(CC(=O)OC)CC(=O)OC (stereo not given)
inactive: [1] -8.3% | [2] -6.6% | [3] 6.75% | [4] 2% | [5] 1.75%

CCCCCCOc1ccc(OCCCC[N+]2(CC)CCCCC2)cc1
inactive: [3] 46.5%
active: [1] 75.5% | [2] 87.8% | [4] 90.8% | [5] 90.8%

O=C(COc1cccc(Cl)c1)Nc1cccc(S(=O)(=O)O)c1 (tested in a mixture with another compound)
inactive: [1] 5.15% | [2] -7.65% | [3] -16.6% | [4] 2% | [5] 11.2%

CCOC(=O)C(c1ccccc1)N(CCCN(CC)CC)c1ccccc1 (stereo not given)
inactive: [1] -10.8% | [2] -3.25% | [3] -9.1% | [4] 5.15% | [5] 0.45%

COc1cccc(C(C#N)c2cnc3ccccc3n2)c1 (stereo not given)
inactive: [1] 27.4% | [2] 14.6% | [3] 33.2% | [4] 37.1% | [5] 27.4%

CCOC(=O)c1[nH]c(-c2ccc(OC)cc2)c(C(=O)OCC)c1-c1ccccc1
inactive: [1] 38.6% | [2] -4.7% | [3] -0.2% | [4] 3.05% | [5] 24.1%

Cc1cc(OC(N)=S)cc(C)c1Cl
inactive: [1] 20.6% | [2] 4.2% | [3] -6.25% | [4] 3.4% | [5] -2.1%

Cc1ccc(OCC(O)CN2CCN(c3ccc(C)cc3)CC2)cc1 (stereo not given)
inactive: [2] -10.4% | [6] 36% | [3] -35.7% | [4] 4.55% | [5] 0.05%

CCCCC(N)CSSCC(N)CCCC (stereo not given)
inactive: [2] -44% | [6] -23.3% | [3] -20.1% | [4] -50.6% | [5] -35.6%

Clc1cc(Cl)c2ncccc2c1
inactive: [2] 17.9% | [6] 3.3% | [3] -30.2% | [4] 17.8% | [5] 11.8%

O=c1[nH]c(Sc2ccccc2)nc2ccccc12
inactive: [2] 9.45% | [6] 13.1% | [3] -58.1% | [4] 18.2% | [5] 7.25%

CN(c1cn(C2CC[C@@H](CO)O2)c(=O)[nH]c1=O)C1CCCCC1 (stereo not given in full)
inactive: [2] -13.4% | [6] -58.4% | [3] -6% | [4] 5.35% | [5] -41.5%

CCCCCCCC(=O)N(CC)CC
inactive: [2] -4.05% | [6] 25.4% | [3] -17.1% | [4] 1.6% | [5] 8.75%

CC1S/C(=N\N=C\c2ccc(Cl)cc2)N=C1c1c(O)c2ccccc2oc1=O (stereo not given)
inactive: [2] 52% | [6] 57.4% | [3] -7.5% | [4] 7.65% | [5] 45.9%

C=C(C)c1ccc(C(=C)C)cc1
inactive: [2] -40.9% | [6] -38.2% | [3] -3.9% | [4] -23.9% | [5] -40.5%

CCC1([N+](=O)[O-])CC2C=CC1C2 (stereo not given)
inactive: [2] -14.3% | [6] -26% | [3] -4.15% | [4] -21.7% | [5] -13.2%

CN(C)S(=O)(=O)C(C(N)=O)c1ccccc1 (stereo not given)
inactive: [2] 10.6% | [6] 19.4% | [3] -14.9% | [4] 7.65% | [5] 10.4%

Nc1c(S(=O)(=O)O)cc2cc(S(=O)(=O)O)ccc2c1N
inactive: [2] -12.6% | [6] 6% | [3] -15.7% | [4] 17.8% | [5] 24.9%

N#CC(c1cc2c(cc1Br)OCO2)N1CCOCC1 (stereo not given)
inactive: [2] 19.4% | [6] 10.9% | [3] 8.25% | [4] 46% | [5] -11.8%

Nc1nc(-c2ccccc2)c(N=Nc2cccc(Cl)c2)s1
inactive: [2] -4% | [6] -11.4% | [3] -48% | [4] -2% | [5] -10.8%

— PubChem BioAssay (NCI)
